Assay [1] can be described thus: ATG_Sox_CIS: Attagene CIS-FACTORIAL HepG2 Assay for human SRY-box transcription factor (SOX) (AID 2282960). The settings on record: HepG2 Attagene cis-factorial SOX reporter, mRNA; actives raise or lower the signal. The method, boiled down: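 After 24 h of chemical treatment, transfected HepG2 reporter cells are lysed for total RNA. Transcript levels come from RT-PCR with labelled primer extension and capillary electrophoresis, analysed bidirectionally versus DMSO.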

The target of assay [2] is Transcription factor Sp1 (Homo sapiens) (UniProt P08047). Description: ATG_Sp1_CIS: Attagene CIS-FACTORIAL HepG2 Assay for human Specificity Protein 1 (Sp1) (AID 2282961). The settings on record: HepG2 Sp1 cis-reporter transcription, actives raise or lower the signal. The method, boiled down: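 Sp1-driven reporter mRNA, read as capillary electrophoresis fluorescence after RT-PCR, in transiently transfected HepG2 cells dosed for 24 h; signal change in either direction relative to DMSO.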

The nature of assay [3]: ATG_SREBP_CIS: Attagene CIS-FACTORIAL HepG2 Assay for human Sterol Regulatory Element Binding (SREBP) (AID 2282962). The following applies: HepG2 Attagene cis-factorial SREBP reporter, mRNA; actives raise or lower the signal. An outline of the steps:
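Values derive from bidirectional curve fitting with DMSO as baseline. The underlying measurement is reporter mRNA from cis-element-regulated units in transiently transfected HepG2, quantified by RT-PCR and capillary electrophoresis after 24 h exposure.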

In assay [4] the target is Signal transducer and activator of transcription 3 (Homo sapiens) (UniProt P40763). Description: ATG_STAT3_CIS: Attagene CIS-FACTORIAL HepG2 Assay for human Signal Transducer and Activator of Transcription 3 (STAT3) (AID 2282963). The following applies: HepG2, Attagene cis-factorial STAT3 reporter transcription; actives raise or lower the signal. An outline of the steps:
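Fluorescence intensity of 6-FAM-labelled reporter fragments, separated by capillary electrophoresis after RT-PCR, gave the signal. Cells were HepG2 transfected with cis-element reporter units and treated 24 h; fitting was bidirectional relative to DMSO.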

A short description of assay [5]: ATG_TA_CIS: Attagene CIS-FACTORIAL HepG2 Assay for human TA Basal Promoter (AID 2282964). The settings on record: HepG2 Attagene CIS-factorial TA basal promoter reporter; actives raise or lower the signal. The method, boiled down: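 Steps: transfect HepG2 with MRTUs; dose 24 h; isolate RNA, DNase-treat, reverse-transcribe; PCR and FAM-label reporter cDNA; digest with HpaI 2h at 37 C; run capillary electrophoresis. Activity fitted both directions against DMSO.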

Assay [6] in a line: ATG_TCF_b_cat_CIS: Attagene CIS-FACTORIAL HepG2 Assay for human T-Cell-Factor with beta-catenin (TCF/b-cat) (AID 2282965). The following applies: HepG2 TCF/beta-catenin cis-reporter transcription, actives raise or lower the signal. An outline of the steps: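 Cells of the HepG2 line carry transiently transfected reporter units whose promoters respond to endogenous factors. Twenty-four hours post-dosing, reporter mRNA induction is measured by fluorescent RT-PCR and capillary electrophoresis, with DMSO as baseline.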

Assay [7] in a line: ATG_TAL_CIS: Attagene CIS-FACTORIAL HepG2 Assay for human TAL Basal Promoter (AID 2282966).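 Note: background control endpoint measuring basal TAL promoter reporter mRNA not a specific factor.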 The following applies: HepG2 Attagene cis-factorial TAL promoter reporter; actives raise or lower the signal. The method, boiled down: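 Endogenous transcription-factor activity is sensed in HepG2 cells through transfected cis-promoter reporter constructs. After 24 h dosing, reporter transcripts are quantified by RT-PCR and capillary electrophoresis. Gain or loss of signal is fitted relative to DMSO.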

Assay [8] can be described thus: ATG_TGFb_CIS: Attagene CIS-FACTORIAL HepG2 Assay for human Transforming Growth Factor (TGF) (AID 2282967). The following applies: HepG2 Attagene CIS TGFb reporter, mRNA transcription; actives raise or lower the signal. An outline of the steps:
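Cells were dosed for 24 hours, after which total RNA was reverse-transcribed and reporter sequences amplified, labeled and sized by capillary electrophoresis. Activity was fitted in both directions against DMSO.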

Assay [9] can be described thus: ATG_VDRE_CIS: Attagene CIS-FACTORIAL HepG2 Assay for human Vitamin D Receptor Element (VDRE) (AID 2282968). The settings on record: HepG2 VDRE cis-reporter transcription, actives raise or lower the signal. An outline of the steps:
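Compounds were applied for 24 h to HepG2 cells transfected with promoter-regulated reporter units. Total RNA was reverse-transcribed, and reporter amplicons were fluorescently labelled and sized by capillary electrophoresis.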

Assay [10] deals with X-box-binding protein 1 (Homo sapiens) (UniProt P17861). Description: ATG_Xbp1_CIS: Attagene CIS-FACTORIAL HepG2 Assay for human X-box Binding Protein 1 (XBP1) (AID 2282972). The following applies: HepG2 XBP1 cis-element reporter, Attagene multiplex; actives raise or lower the signal. An outline of the steps:
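Human hepatoma HepG2, cis-element reporter system, 24 h treatment; mRNA quantified by RT-PCR/CE fluorescence; fit relative to DMSO.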

In assay [11] the target is Bile acid receptor (Homo sapiens) (UniProt Q96RI1). Description: ATG_FXR_TRANS: Attagene TRANS-FACTORIAL HepG2 Assay for Farnesoid X Receptor (FXR) (AID 2282979; active = hit-call score of the fitted dose curve at least 0.9, where 1 is the maximum;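 note: hits raise reporter mRNA above DMSO so AC50 marks FXR activation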). The following applies: HepG2 Attagene TRANS FXR-GAL4 reporter transcription. An outline of the steps: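 Chimeric FXR-GAL4 activity in transiently transfected human HepG2 liver cells is scored as induction of reporter mRNA after 24 h of dosing. Detection uses RT-PCR with fluorescent labelling and capillary electrophoresis, with DMSO serving as baseline.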

The nature of assay [12]: ATG_GAL4_TRANS: Attagene TRANS-FACTORIAL HepG2 Assay for GAL4 (Internal Marker) (AID 2282976; active = hit-call score of the fitted dose curve at least 0.9, where 1 is the maximum). The following applies: HepG2 Attagene TRANS GAL4 internal marker reporter. The method, boiled down:
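Fluorescence from capillary electrophoresis of labelled RT-PCR products quantifies reporter mRNA induction after 24 h dosing of HepG2 cells carrying transfected GAL4-UAS reporter transcription units. Vehicle DMSO serves as baseline.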

Assay [13] concerns the target Nuclear receptor subfamily 1 group I member 3 (Homo sapiens) (UniProt Q14994). Description: ATG_CAR_TRANS: Attagene TRANS-FACTORIAL HepG2 Assay for human Constitutive Androstane Receptor (CAR) (AID 2282969; active = hit-call score of the fitted dose curve at least 0.9, where 1 is the maximum;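 note: activators raise reporter mRNA above DMSO so AC50 marks induction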). The following applies: HepG2 Attagene TRANS-FACTORIAL CAR reporter. An outline of the steps: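 Transiently transfected HepG2, multiplex TRANS reporters (CAR-Gal4 chimera driving GAL4-UAS reporter). 24 h dosing. Readout: reporter transcript by RT-PCR + capillary electrophoresis, fluorescence intensity; positive direction vs DMSO.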

Assay [14] concerns the target Estrogen receptor (Homo sapiens) (UniProt P03372). Description: ATG_ERa_TRANS: Attagene TRANS-FACTORIAL HepG2 Assay for human Estrogen Receptor alpha (ERa) (AID 2282970; active = hit-call score of the fitted dose curve at least 0.9, where 1 is the maximum). The following applies: HepG2 Attagene TRANS ERa GAL4 reporter, mRNA. An outline of the steps:
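Transfected HepG2 cells carrying GAL4-UAS-driven reporter units were dosed for 24 hours. Total RNA was reverse-transcribed, reporter sequences PCR-amplified, FAM-labelled, HpaI-digested and resolved by capillary electrophoresis. Increases over DMSO control defined activity.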

Assay [15] concerns the target Steroid hormone receptor ERR1 (Homo sapiens) (UniProt P11474). Description: ATG_ERRa_TRANS: Attagene TRANS-FACTORIAL HepG2 Assay for human Estrogen-Related Receptor alpha (ERRa) (AID 2282971; active = hit-call score of the fitted dose curve at least 0.9, where 1 is the maximum). The following applies: HepG2 Attagene TRANS reporter, ERRa transactivation. An outline of the steps:
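HepG2 cells were transiently transfected with multiple GAL4-UAS reporter units, then dosed with compound for 24 h. Total RNA was reverse-transcribed, reporter cDNA PCR-amplified and fluorescently labelled, and fragments resolved by capillary electrophoresis; induction was compared with DMSO.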

Assay [16] can be described thus: ATG_M_19_TRANS: Attagene TRANS-FACTORIAL HepG2 Assay for M19 Transcription Factor (Internal Marker) (AID 2282974; active = hit-call score of the fitted dose curve at least 0.9, where 1 is the maximum). The settings on record: HepG2 Attagene TRANS-FACTORIAL M19 internal marker reporter. The method, boiled down:
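Measured here: internal-marker reporter transcript from HepG2 cells transfected with MRTUs, harvested at 24 h. cDNA PCR products were 6-FAM labelled by primer extension, cut with HpaI for 2 h at 37 C, and resolved by CE.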

Assay [17] deals with Glucocorticoid receptor (Homo sapiens) (UniProt P04150). Description: ATG_GR_TRANS: Attagene TRANS-FACTORIAL HepG2 Assay for human Glucocorticoid Receptor (GR) (AID 2282978; active = hit-call score of the fitted dose curve at least 0.9, where 1 is the maximum;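 note: activators score as hits since higher reporter transcript over DMSO is fitted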). The following applies: HepG2 Attagene TRANS GR reporter, mRNA transcription. The method, boiled down: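 Measurement of GAL4-UAS-driven reporter mRNA in human HepG2 liver cells 24 h post-dosing, using RT-PCR with fluorescent labelling and capillary electrophoresis; the transfected constructs report exogenous NR-GAL4 chimera activity, fitted upward against DMSO.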

SMILES strings stand for the structures. Records with an inconclusive call do not appear. Activity calls are given as the source filed them. Rule for the calls, unless noted: active = hit-call score of the fitted dose curve at least 0.9, where 1 is the maximum; inactive = score below 0.9.

Chain of X-box-binding protein 1 (Homo sapiens) (P17861 whole entry, looked up): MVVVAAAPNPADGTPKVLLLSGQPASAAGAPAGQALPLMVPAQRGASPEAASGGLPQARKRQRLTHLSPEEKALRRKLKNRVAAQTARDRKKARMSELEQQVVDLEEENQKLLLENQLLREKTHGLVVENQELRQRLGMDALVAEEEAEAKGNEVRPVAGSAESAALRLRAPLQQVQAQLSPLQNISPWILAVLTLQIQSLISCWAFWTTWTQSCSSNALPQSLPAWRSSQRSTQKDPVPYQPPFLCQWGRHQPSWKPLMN
Chain of Bile acid receptor (Homo sapiens) (Q96RI1 whole entry, looked up, the tested form may be a part): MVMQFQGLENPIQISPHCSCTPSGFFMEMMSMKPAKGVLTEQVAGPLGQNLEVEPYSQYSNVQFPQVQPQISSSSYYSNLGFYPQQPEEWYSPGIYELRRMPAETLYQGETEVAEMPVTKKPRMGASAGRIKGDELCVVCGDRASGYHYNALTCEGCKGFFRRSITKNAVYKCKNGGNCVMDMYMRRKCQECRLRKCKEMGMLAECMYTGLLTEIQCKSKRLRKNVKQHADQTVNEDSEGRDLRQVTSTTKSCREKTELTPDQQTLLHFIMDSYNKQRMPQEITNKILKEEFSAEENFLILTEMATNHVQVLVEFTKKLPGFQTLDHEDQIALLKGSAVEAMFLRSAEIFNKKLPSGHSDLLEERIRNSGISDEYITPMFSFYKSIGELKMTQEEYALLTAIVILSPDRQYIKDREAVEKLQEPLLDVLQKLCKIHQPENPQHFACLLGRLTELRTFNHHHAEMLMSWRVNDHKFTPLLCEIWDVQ
Chain of Transcription factor Sp1 (Homo sapiens) (P08047 whole entry, looked up): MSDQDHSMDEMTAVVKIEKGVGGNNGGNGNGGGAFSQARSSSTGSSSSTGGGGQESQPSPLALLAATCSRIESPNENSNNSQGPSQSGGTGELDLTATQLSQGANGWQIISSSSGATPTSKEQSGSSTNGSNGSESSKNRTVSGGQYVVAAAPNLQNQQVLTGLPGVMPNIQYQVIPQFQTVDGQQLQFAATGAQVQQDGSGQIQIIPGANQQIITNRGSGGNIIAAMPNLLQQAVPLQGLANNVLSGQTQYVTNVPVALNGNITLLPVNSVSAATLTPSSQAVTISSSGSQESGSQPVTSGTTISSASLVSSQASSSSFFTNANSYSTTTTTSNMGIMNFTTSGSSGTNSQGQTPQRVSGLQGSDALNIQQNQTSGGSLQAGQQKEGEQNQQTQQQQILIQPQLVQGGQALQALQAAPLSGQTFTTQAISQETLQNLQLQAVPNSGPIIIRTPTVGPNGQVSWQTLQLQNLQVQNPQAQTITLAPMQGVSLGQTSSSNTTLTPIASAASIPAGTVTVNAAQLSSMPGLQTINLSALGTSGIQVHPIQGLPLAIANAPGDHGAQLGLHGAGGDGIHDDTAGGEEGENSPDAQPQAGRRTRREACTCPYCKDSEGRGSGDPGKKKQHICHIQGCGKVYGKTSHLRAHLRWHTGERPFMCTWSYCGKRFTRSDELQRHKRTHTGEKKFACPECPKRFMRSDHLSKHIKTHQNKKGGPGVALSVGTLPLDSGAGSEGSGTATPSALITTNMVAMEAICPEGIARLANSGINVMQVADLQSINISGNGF
Chain of Glucocorticoid receptor (Homo sapiens) (P04150 whole entry, looked up, the tested form may be a part): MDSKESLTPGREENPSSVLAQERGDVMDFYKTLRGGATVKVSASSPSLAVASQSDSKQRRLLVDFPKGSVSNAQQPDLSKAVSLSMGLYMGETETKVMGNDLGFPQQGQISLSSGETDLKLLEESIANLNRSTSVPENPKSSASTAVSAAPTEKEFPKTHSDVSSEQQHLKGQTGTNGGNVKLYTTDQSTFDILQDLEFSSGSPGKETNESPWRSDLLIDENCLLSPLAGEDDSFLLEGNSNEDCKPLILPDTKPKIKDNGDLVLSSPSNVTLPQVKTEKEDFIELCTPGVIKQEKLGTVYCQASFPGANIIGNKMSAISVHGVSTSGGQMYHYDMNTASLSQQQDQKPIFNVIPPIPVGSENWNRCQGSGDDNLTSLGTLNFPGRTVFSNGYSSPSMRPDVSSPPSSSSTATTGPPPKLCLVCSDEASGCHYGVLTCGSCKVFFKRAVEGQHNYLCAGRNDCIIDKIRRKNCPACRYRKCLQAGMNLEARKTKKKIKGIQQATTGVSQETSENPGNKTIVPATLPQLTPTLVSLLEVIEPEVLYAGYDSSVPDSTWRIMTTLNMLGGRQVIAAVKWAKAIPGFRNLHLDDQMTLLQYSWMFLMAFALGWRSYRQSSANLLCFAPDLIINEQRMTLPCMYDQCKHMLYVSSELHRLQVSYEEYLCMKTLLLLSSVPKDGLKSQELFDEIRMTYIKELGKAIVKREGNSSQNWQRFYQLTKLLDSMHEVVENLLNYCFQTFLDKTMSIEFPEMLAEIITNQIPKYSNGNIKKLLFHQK
Chain of Nuclear receptor subfamily 1 group I member 3 (Homo sapiens) (Q14994 whole entry, looked up, the tested form may be a part): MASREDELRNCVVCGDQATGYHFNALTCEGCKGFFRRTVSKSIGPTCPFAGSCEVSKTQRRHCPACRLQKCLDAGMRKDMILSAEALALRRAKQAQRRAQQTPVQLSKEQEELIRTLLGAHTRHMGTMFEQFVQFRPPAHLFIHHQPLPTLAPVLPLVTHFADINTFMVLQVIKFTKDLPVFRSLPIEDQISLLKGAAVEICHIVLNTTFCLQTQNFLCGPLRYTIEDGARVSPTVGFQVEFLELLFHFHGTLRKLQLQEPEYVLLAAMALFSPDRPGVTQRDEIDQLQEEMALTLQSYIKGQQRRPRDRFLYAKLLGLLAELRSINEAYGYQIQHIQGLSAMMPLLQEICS
Chain of Signal transducer and activator of transcription 3 (Homo sapiens) (P40763 whole entry, looked up, the tested form may be a part): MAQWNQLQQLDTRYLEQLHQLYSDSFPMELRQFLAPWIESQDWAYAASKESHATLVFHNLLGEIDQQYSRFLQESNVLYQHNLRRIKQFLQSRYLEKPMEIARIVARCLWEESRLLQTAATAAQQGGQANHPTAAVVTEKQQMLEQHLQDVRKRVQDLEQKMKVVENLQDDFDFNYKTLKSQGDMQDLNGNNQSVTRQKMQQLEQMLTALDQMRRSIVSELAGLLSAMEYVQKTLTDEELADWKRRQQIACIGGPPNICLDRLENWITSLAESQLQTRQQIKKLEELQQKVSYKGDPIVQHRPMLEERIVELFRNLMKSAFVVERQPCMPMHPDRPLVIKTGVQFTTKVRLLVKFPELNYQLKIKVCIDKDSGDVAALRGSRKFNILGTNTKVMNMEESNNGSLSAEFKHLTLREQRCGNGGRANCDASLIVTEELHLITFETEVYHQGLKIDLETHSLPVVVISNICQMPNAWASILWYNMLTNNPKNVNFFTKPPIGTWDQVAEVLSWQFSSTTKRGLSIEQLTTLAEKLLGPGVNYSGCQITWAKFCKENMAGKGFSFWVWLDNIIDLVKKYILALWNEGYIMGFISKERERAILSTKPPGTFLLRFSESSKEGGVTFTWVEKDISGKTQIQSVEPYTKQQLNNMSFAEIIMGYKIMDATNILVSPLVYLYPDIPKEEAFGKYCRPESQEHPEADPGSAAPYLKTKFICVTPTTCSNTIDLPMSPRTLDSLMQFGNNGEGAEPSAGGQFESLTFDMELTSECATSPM
Chain of Steroid hormone receptor ERR1 (Homo sapiens) (P11474 whole entry, looked up, the tested form may be a part): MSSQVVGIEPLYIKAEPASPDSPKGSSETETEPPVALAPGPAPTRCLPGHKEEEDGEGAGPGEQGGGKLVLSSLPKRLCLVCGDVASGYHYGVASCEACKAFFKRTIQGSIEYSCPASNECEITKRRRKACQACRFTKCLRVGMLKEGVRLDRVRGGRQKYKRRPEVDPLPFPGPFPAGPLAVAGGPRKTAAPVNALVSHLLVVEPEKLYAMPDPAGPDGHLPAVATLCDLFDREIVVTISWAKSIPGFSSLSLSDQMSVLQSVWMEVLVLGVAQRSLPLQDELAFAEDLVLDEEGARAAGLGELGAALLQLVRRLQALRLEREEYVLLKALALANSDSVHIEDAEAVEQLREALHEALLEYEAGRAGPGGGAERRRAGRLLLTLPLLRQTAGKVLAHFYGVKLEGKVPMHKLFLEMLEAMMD
Chain of Estrogen receptor (Homo sapiens) (P03372 whole entry, looked up, the tested form may be a part): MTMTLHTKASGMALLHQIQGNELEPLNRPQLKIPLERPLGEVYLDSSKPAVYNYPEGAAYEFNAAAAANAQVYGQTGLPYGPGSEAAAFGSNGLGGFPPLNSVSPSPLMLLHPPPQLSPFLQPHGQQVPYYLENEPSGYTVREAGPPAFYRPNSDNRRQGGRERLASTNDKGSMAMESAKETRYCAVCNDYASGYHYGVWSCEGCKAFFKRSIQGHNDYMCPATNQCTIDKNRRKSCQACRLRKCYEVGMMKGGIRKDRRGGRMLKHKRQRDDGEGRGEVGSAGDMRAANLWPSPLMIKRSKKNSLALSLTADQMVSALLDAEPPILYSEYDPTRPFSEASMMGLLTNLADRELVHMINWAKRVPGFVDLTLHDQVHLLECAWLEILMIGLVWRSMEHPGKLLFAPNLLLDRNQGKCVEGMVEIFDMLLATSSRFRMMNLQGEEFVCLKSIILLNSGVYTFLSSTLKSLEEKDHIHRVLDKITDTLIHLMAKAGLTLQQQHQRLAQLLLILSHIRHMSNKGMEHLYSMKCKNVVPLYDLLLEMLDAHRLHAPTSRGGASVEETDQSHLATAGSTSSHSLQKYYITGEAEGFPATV

Take `CN(C)[C@@H]1C(=O)C(C(N)=O)=C(O)[C@@]2(O)C(=O)C3=C(O)c4c(O)ccc(Cl)c4[C@@](C)(O)[C@H]3C[C@@H]12`: the result in [1], in [2], in assay [3], in [4], in assay [5] and in [6] was inactive. In addition, the molecule was classed as inactive in [7], in [8], in assay [9], in [10] and in [11].
The term AC50 denotes the concentration giving half of the maximal activity seen. Take `CC(C=O)Cc1ccc2c(c1)OCO2` (stereo not drawn): the molecule was classed as inactive in assay [1], in [2], in assay [3], in assay [4], in assay [5] and in assay [7]. For the same molecule, the molecule was called inactive in assay [8], in [10], in assay [12] and in assay [11]. Moreover, the concentration at half-maximal activity (AC50) in assay [9] was 12.8 µM (active).
On to `O=S(=O)(C(Cl)(Cl)Cl)C(Cl)(Cl)Cl`, for which the AC50 in assay [1] is 11.1 µM (active); in assay [2] it was 11.1 µM (active); in assay [3] it was 16.8 µM (active); in [5] it was 16.9 µM (active); in assay [6], 7.46 µM (active); in assay [10], 15.4 µM (active). The call in assay [4], in assay [7], in [8], in assay [12] and in [11] was inactive.
As for `OC[C@@H](O)[C@H]1O[C@@H]2O[C@H](C(Cl)(Cl)Cl)O[C@@H]2[C@H]1O`, the outcome in assay [1], in assay [2], in [3], in assay [4], in [5] and in assay [6] was inactive. Moreover, the molecule was called inactive in assay [7], in assay [8], in assay [13], in assay [14], in assay [15] and in [10]. The result in [12] was inactive.
In the case of `Fc1cccc(Cl)c1CCl`, the AC50 in assay [1] is 100 µM (active); in assay [2] it was 65.3 µM (active). For the same molecule, the molecule was classed as inactive in assay [3], in assay [4], in [5], in assay [7], in [8] and in assay [13]. Also, the result in assay [10], in assay [16] and in assay [17] was inactive.
For the molecule `O=C(O)COc1cc(Cl)c(Cl)cc1Cl`, the outcome in [1], in assay [2], in [3], in [4], in [5] and in assay [6] was inactive. The molecule was called inactive in assay [7], in [8], in [9], in assay [10] and in assay [17].
Turning to `CCCCCCCCCCCCc1cccc(S(=O)(=O)O)c1`, the outcome in assay [1], in assay [2], in assay [3], in assay [4], in [5] and in assay [6] was inactive. Further, the molecule was classed as inactive in assay [7], in [8], in assay [13] and in assay [10].
For `O=C(O)c1cc(I)cc(I)c1I`, the result in assay [2], in [3], in assay [4], in assay [5], in assay [6] and in [7] was inactive. Further, the call in assay [8], in assay [9], in assay [10], in assay [12] and in assay [17] was inactive.
Turning to `CC(C)N(C(=O)CCl)c1ccccc1`, the AC50 in [2] is 26.5 µM (active); in [3], 33.4 µM (active); in [8], 8.03 µM (active); in [9], 51.7 µM (active); in [10], 47.9 µM (active). Also, the molecule was called inactive in assay [4], in assay [5], in assay [6], in [7] and in [17].
In the case of `O=C(CCl)Nc1ccccc1`, the AC50 is 32.9 µM (active) in assay [1]; 25.8 µM (active) in [2]; 6.32 µM (active) in assay [3]; 43.7 µM (active) in assay [9]; 22 µM (active) in assay [10]. In addition, the call in [4], in assay [5], in assay [7] and in assay [8] was inactive.

These data come from PubChem BioAssay (EPA / NIEHS).
